High-throughput results from PubChem.
KB-3-1 tox = KB-3-1 parental cell cytotoxicity; KB-3-1 viability, CellTiter-Glo ATP luminescence, 72 h; Potency, µM (doses to about 46.1 µM), hits mostly cytotoxic; 400,000 compounds, 1.4% hits; AID 1347075; note: % is set by controls: 0 for no effect and ±100 for the full control effect; nearly all actives have a fitted effect of over 60% in size
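Cytotoxicity measured as CellTiter-Glo luminescence after 72 h at 37 C. Compound titrations were pinned onto drug-naive KB-3-1 parental adenocarcinoma cells grown in DMEM with 10% FBS, and normalized data fitted to concentration-response curves.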
SW480 rerep = DNA re-replication induction in SW480 cells; SW480 DNA re-replication, Hoechst DNA content imaging, 48 h; Potency, µM (doses to about 46.1 µM), for the others: at the highest dose re-replication activation, usual class: activators; 340,000 compounds, 1.8% hits; note: % of control where 0% means no effect; nearly all actives have a fitted effect of over 55% in size
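Image-based read-out: total Hoechst fluorescence of nuclei (405 nm excitation, 500-530 nm emission), with hits raising the fraction of high-intensity nuclei. SW480 colon cells incubated 48 hr with compounds at 37 C.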
HT1080NT lethal = kills 2HG-producing HT-1080-NT fibrosarcoma cells. 360,000 compounds, 1.6% hits. HT-1080-NT fibrosarcoma viability, CellTiter-Glo ATP luminescence, 48 h. AID 686970. Potency, µM (titrated, usually from 46.1 µM), for the others: at the top dose activity, negative = less viability, usual class: cytotoxic;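 note: NT is the 2HG producing partner of a matched IDH1 knockdown line; 0% = DMSO-treated cells and -100% = media-only wells without cells; nearly all actives have a fitted effect of over 55% in size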
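Toxicity toward the 2HG-producing NT line was scored as %Activity, normalised to DMSO and no-cell wells, from CellTiter-Glo luminescence after 48 hours' treatment.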
HT1080 IDH1KD tx = HT-1080 IDH1 knockdown cell toxicity (counter line); AID 686971; 360,000 compounds, 2% hits; Potency, µM (highest dose often 46.1 µM), for inactives: at the top dose activity, negative = toxicity, hits mostly cytotoxic; HT-1080 IDH1 knockdown viability, ATP luminescence, 48 h;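 note: 0% = DMSO wells and -100% = cell-free medium wells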
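Luminescent ATP read-out (CellTiter-Glo, 10 min at room temperature) after 48 h compound exposure at 37 °C gave viability of IDH1-knockdown HT-1080 cells. Activity was normalised to DMSO and cell-free wells, then fitted as concentration-response curves.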
KB-V1 cytotox = KB-V1 MDR subline cytotoxicity | AID 1347076 | 400,000 compounds, 3.4% hits | Potency, µM (series often up to 46.1 µM), actives largely listed as cytotoxic | KB-V1 MDR cells viability, CellTiter-Glo, 72 h; note: % is set by controls: 0 for no effect and ±100 for the full control effect; nearly all actives have a fitted effect of over 60% in size
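Drug-selected KB-V1 cells, grown in DMEM lacking phenol red with 10% FBS, receive compound titrations; after three days at 37 degrees C, surviving cell ATP is quantified by CellTiter-Glo luminescence and responses normalized and curve-fitted.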
MCF10A rereplic = DNA re-replication induction in MCF 10a cells | MCF 10A DNA re-replication, Hoechst nuclear intensity, 48 h | Potency, µM (titrated, usually from 46.1 µM), for inactives: at the highest dose activity, positive = re-replication, actives largely listed as activators | 350,000 compounds, 2.9% hits; note: % of control where 0% means no effect; nearly all actives have a fitted effect of over 50% in size
An asterisk follows results filed as active; i = inactive; ? = inconclusive; . = no result shown; [ ] = another dose, or the depositor's remark. Only some compounds are listed: those with a hit (about 8% of all), similar ones and a draw of the others. Calls come from the whole dose curve; as a rule, active = well fitted curve in the direction sought with a large enough effect; inconclusive = small, poorly fitted or top-dose-only effect, or another doubt; inactive = no such curve, though single readings can be large; an effect the other way counts as inactive or inconclusive. Potency is the fitted concentration of half-maximal effect.

SMILES	KB-3-1 tox	SW480 rerep	HT1080NT lethal	HT1080 IDH1KD tx	KB-V1 cytotox	MCF10A rereplic
COc1cccc(NC(=S)N(CCc2c(C)[nH]c3ccc(C)cc23)Cc2cccs2)c1	16.4µM*	?	-4.2%	-28.8%	?	-1.7%
Cc1cc2ccc3ccccc3c2cc1CN(C)C	i	7.31µM*	32.6µM*	18.4µM*	i	1.7%
CN=C1SC(CC(=O)Nc2cccc(C(F)(F)F)c2)C(=O)N1C (stereo not given)	i	-11.3%	-11.9%	-14.8%	14.6µM*	0.2%
COc1ccc(/C=N/NC(=O)c2nn(C)cc2Br)cc1CSCc1ccco1	.	-5.6%	1.3%	2.0%	.	1.1%
CN(C)CCCN(C(=O)c1ccc2c(c1)OCCO2)c1nc2cc3c(cc2s1)OCO3	i	?	-8.1%	6.9%	i	3.5%
COC(=O)c1c(NS(=O)(=O)c2ccc3ccccc3c2)sc2c1CCCC2	i	4.9%	-18.6%	?	16.4µM*	?
Cc1ccc(-n2c(SCC3CCCCO3)nnc2-c2ccco2)cc1 (stereo not given)	?	1.3%[9.22 µM]	-18.9%	?	20.6µM*	15.0%
COCCn1c(-c2ccc(-c3ccc([N+](=O)[O-])cc3Br)o2)nc2c1c(=O)[nH]c(=O)n2CC(C)C	i	25.5%	?	-16.3%	7.31µM*	18.4µM*
O=C(NNS(=O)(=O)c1ccccc1[N+](=O)[O-])c1cccc(Br)c1	i	-9.9%	4.1%	9.8%	?	-0.8%
CCOc1ccccc1NC(=O)CSc1cn[nH]n1	i	-59.4%	-11.4%	2.8%	i	16.4µM*
COc1ccc(N2CCN(C(=O)Cn3cncn3)CC2)cc1	i	-3.8%	2.7%	13.4%	i	1.2%
O=S(=O)(c1ccc(Cl)cc1)n1ccc(-c2cccc(OCc3c(F)cccc3Cl)c2)n1	i	9.7%	8.9%	-0.9%	i	22.8%
C(=N\Nc1nc2ccccc2[nH]1)/c1ccc2c(c1)OCCO2	?	-6.7%	-8.4%	?	i	0.9%
Cc1cccc(-n2c(C)cc(/C=N/n3cnnc3)c2C)c1	?	8.3%	-12.8%	-10.3%	18.4µM*	?
Cc1ccc(-c2ccc(S(=O)(=O)N3CCN(C)CC3)cc2)cc1	i	2.2%	-1.8%	1.4%	13µM*	10.0%
COc1cccc(C=O)c1OC(=O)N1CCOCC1	i	-5.2%	0.0%	9.8%	i	2.9%
O=C1C(=Cc2ccc(Cl)cc2)CCc2ccccc21	i	.	?	?	i	.
CC(=O)Nc1ccc(N/C(N)=N/c2nc(C)cc(C)n2)cc1	i	-11.2%	-10.2%	-18.7%	i	6.2%[9.22 µM]
COc1ccc(-c2nnc(SCC(=O)N3CCC(Cc4ccccc4)CC3)o2)cc1OC	i	-0.1%	4.8%	12.7%	5.17µM*	1.6%
C(=C\c1ccnc2ccccc12)/c1ccc(N2CCOCC2)cc1	?	.	.	.	i	.
N#CCCSc1ncnc2c1oc1ccccc12	?	-12.1%	3.3%	?	11.6µM*	-8.0%
CC(=O)Nc1c(Cl)cc2c(c1Cl)Cc1cc(C#N)ccc1-2	1.16µM*	14.2%	-9.3%	-14.4%	0.92µM*	1.2%
Cc1ccc(OCC(=O)NCC2(N(C)C)CCCCC2)cc1C	i	.	.	.	i	.
CCCc1cc(=O)[nH]c(SCC(=O)Nc2cc(S(=O)(=O)N3CCCCC3)ccc2Cl)n1	8.2µM*	3.2%	6.51µM*	14.6µM*	?	?
Cc1ccc2c(c1)C(c1ccncc1)=NNC(c1ccccc1)=N2	i	-9.6%	17.0%	15.3%	i	4.4%
SMILES	KB-3-1 tox	SW480 rerep	HT1080NT lethal	HT1080 IDH1KD tx	KB-V1 cytotox	MCF10A rereplic
CCn1c(C)nnc1SCC(=O)Nc1ccc(C(C)=O)cc1	i	-3.6%	3.9%	-1.2%	i	0.6%
CC1CC(C)CN(S(=O)(=O)c2ccc(Oc3ccc([N+](=O)[O-])cc3)cc2)C1 (stereo not given)	?	-7.0%	7.6%	2.2%	13µM*	?
O=C1C(=O)c2c(C(=O)c3ccccc3)coc2-c2ccccc21	?	?	-0.4%	?	20.6µM*	20.6µM*
O=C(Cc1cccs1)NNC(=S)NCc1ccco1	i	2.9%	20.6%	11.4%	i	3.4%
COc1ccc(NC(=O)CC2S/C(=N\c3nccs3)N(C)C2=O)cc1 (stereo not given)	i	1.4%	4.5%	13.5%	i	17.6%
Cc1ccc(C)c(N2CCN(C(=O)Cn3c(=O)[nH]c4ccsc4c3=O)CC2)c1	i	-1.2%	0.9%	-1.4%	20.6µM*	9.4%
COc1ccc(C(=O)NCC(C)(C)SCc2c(C)cc(C)cc2C)cc1	i	-6.9%	?	-9.0%	18.4µM*	-14.6%
CN(C)c1ccc(/C=C2/C[N+](C)(C)C/C(=C/c3ccc(N(C)C)cc3)C2=O)cc1	16.4µM*	?	?	16.4µM*	i	?
COc1cc2c(cc1OC)C(C)N(C(=O)c1c(-c3ccccc3)noc1C)CC2 (stereo not given)	?	?	?	23.1µM*	20.6µM*	11.6µM*
O=C1NC(=O)C2(CCC(C3CCCCC3)CC2)N1 (stereo not given)	?	-6.0%	10.1%	6.6%	4.11µM*	-2.2%
COc1cc(Br)cc(CN2CCN(c3ncccn3)CC2)c1O	i	-10.7%	5.6%	7.3%	i	1.9%
CCn1c(=O)cc(SCC(=O)N2CCN(c3ccccc3OC)CC2)c2ccccc21	i	-0.4%	-4.1%	?	8.2µM*	8.4%
Cc1c(C(=O)Nc2ccccn2)oc2ccccc12	i	-2.0%	-8.0%	?	10.3µM*	?
CC(C)CCNC(=O)c1ccc(CS(=O)(=O)Cc2ccccc2F)o1	i	-3.2%	8.3%	2.8%	i	-2.7%
COc1ccc(NC(=O)CCC(=O)N2CCC(c3ccccc3)=N2)cc1S(=O)(=O)N1CCCCC1	i	-18.3%	3.3%	-9.2%	?	-2.1%
CCN(c1ccccc1)S(=O)(=O)c1ccc(Cl)c(NC(=O)CN(C)Cc2cccc(F)c2)c1	?	20.2%	-1.1%	-14.9%	16.4µM*	?
Cc1ccc2c(=O)cc(C(=O)Nc3sc4c(c3C(=O)NCc3ccco3)CCC4)oc2c1C	i	.	.	.	i	.
